hgDAF-12 ag: activates the H. glycines DAF-12 receptor ligand-binding domain. HEK293 GAL4-hgDAF12 UAS-luciferase reporter, agonist luminescence; normalized to butyrate control. activation, % at 6.8 µM. 1.8% of 370,000 active. AID 687014;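 active = activation above a cutoff set at the mean of all screened compounds plus 3 SD, cut at about 10% in these data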;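 also: 0% = DMSO wells and 100% = sodium butyrate wells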
ssDAF12 agonist: S. stercoralis DAF-12 activation, primary screen | HEK293 ssDAF-12/GRIP1 lit1-tk-luc reporter, luminescence; % of 3 µM dafachronic acid response | activation, % at 6.8 µM | 1% of 370,000 active | AID 652126;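 active = activation above the mean over all tested compounds plus 3 SD, cut at about 0.9% in these data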;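 also: 0% = DMSO-only wells and 100% = 3 µM delta7-dafachronic acid wells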
hcDAF-12 act: activates DAF-12 receptor from parasite H. contortus | HEK293 hcDAF-12 lit1-tk-luc reporter, luminescence; 0% DMSO, 100% Δ7-dafachronic acid | activation, % at 6.8 µM | 1.4% of 370,000 active | AID 652067;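 active = activation above the mean of all tested compounds plus 3 SD, cut at about 5.5% in these data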;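 also: 100% = response to 3 µM Δ7-dafachronic acid high control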
DAX1 inh-1: inhibitors of human orphan nuclear receptor DAX1 (NR0B1); P51843; HEK293 Gal4-DAX1 luciferase reporter, luminescence; inhibition, % at 6.75 µM; 0.99% of 340,000 active;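 active = inhibition above the mean over all tested compounds plus 3 SD, cut at about 4.2% in these data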;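 also: 0% = DAX1-transfected cells with DMSO and 100% = empty-vector control cells with DMSO; inhibition shows as a rise in luminescence from relieved DAX1 repression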
DAX1 inh-2: inhibitors of DAX1 repression of SF-1 activated StAR promoter. HEK293T StAR-luciferase reporter, SF-1/DAX-1 repression relief. inhibition, % at 6.8 µM. 1.1% of 370,000 active. AID 652010;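 active = inhibition above the mean over all tested compounds plus 3 SD, cut at about 3.6% in these data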;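 also: 0% = DAX-1 cells with DMSO and 100% = cells lacking DAX-1 with DMSO; higher inhibition means more luminescence from relief of DAX-1 repression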
DAX1 conf: NR0B1 (human) inhibition, confirmation. HEK293T StAR-promoter luciferase reporter, SF-1/DAX-1 repression. inhibition, % at 6.8 µM. shares compounds with DAX1 inh-2. 87% of 2,400 active. AID 652134;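 active = inhibition above the average of every tested compound plus 3 SD, cut at about 3.8% in these data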;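 also: 0% = DAX-1 cells with DMSO and 100% = no DAX-1 control cells with DMSO; active compounds raise luminescence by relieving repression of the StAR reporter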
Target sequence (P51843 whole entry, looked up): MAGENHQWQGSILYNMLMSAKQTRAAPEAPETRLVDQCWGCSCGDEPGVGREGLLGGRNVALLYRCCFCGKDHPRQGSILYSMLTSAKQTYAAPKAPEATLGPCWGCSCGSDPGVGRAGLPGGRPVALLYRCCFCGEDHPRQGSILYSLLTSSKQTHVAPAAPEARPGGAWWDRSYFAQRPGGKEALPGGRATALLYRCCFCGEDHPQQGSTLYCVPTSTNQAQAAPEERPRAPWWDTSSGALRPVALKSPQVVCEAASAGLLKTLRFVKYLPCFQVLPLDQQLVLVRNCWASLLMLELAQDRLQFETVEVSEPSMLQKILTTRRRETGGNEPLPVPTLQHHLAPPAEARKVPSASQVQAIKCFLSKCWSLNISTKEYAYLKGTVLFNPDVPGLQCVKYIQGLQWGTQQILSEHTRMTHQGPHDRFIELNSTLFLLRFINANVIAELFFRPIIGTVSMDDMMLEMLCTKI
SF1 AF2mut Luc: nonselective inhibitor or artifact in SF-1 mutant DAX1 counter-screen; shares compounds with DAX1 inh-2; HEK293 StAR-luciferase, SF-1 AF2 mutant, luminescence; inhibition, % at 6.8 µM; 78% of 2,400 active;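 active = inhibition above the mean of all tested compounds plus 3 SD, cut at about 3% in these data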;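 also: 0% = DAX-1 transfected cells with DMSO and 100% = cells without DAX-1 with DMSO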
Starred values were filed as active, the others as inactive; / = not tested or not shown. Compounds with a hit are over-represented: about 4.1% of the library has one in this group of screens.

SMILES	hgDAF-12 ag	ssDAF12 agonist	hcDAF-12 act	DAX1 inh-1	DAX1 inh-2	DAX1 conf	SF1 AF2mut Luc
c1ccc(-c2nnc3sc(-c4ccncc4)nn23)cc1	6	-2	-2	0	-1	/	/
CC(=O)c1sc(Nc2nc3cc4c(cc3s2)OCO4)nc1C	2	-2	-1	1	2	/	/
CC(=O)Nc1nc(-c2ccc(-c3ccccc3)cc2)cs1	4	-1	1	2	4.5*	5.9*	4.5*
COc1cc(SC)ccc1C(=O)Nc1ccc(Cl)cn1	12*	1	5	0	5.3*	-2	-4
COc1cc2c(cc1NC(=O)C(C)OC(=O)/C=C/c1ccc(OC(F)F)cc1)oc1ccccc12 (configuration not stated)	9	0	8.2*	2	0	/	/
COc1cccc(NC(=O)NC2CCCCCCC2)c1	10	0	2	1	4.8*	5.4*	4.3*
CCCCc1nnc(NC(=O)C2=COCCO2)s1	8	1.0*	5	1	7.3*	7.3*	5.6*
O=C(Nc1nccs1)c1cc(Cl)ccc1[N+](=O)[O-]	3	-1	1	-1	0	/	/
Cc1cc(C)c2c(N)c(C(=O)c3ccccc3)oc2n1	0	-1	0	1	-1	/	/
CCCN1CCN(CCCNC(=O)c2ccc3nc(N4CCC(C)CC4)sc3c2)CC1	10	0	5	-2	6.0*	9.2*	4.8*
Cc1ccc(-c2csc(/C(C#N)=C(\O)CCl)n2)cc1	12*	-2	1	0	5.1*	3	2
O=C(c1ccc(-c2ccccc2Cl)o1)N1CCCCCCC1	11*	0	2	4	5.4*	8.4*	6.1*
Cc1ccnc(NC(=O)c2cccs2)c1	8	0	2	1	1	/	/
COC(=O)[C@]12C[C@H](CC(=O)N3CCN(C(=O)C4CC4)CC3)C(=O)N(Cc3ccccc3)C1=C[C@H](C(C)(C)C)O[C@@H]2C	0	-1	-1	/	1	/	/
CCOC(=O)Cn1cc(CN2C(C(=O)OC)CN(C3CC3)CCS2(=O)=O)nn1 (configuration not stated)	4	-1	-2	/	0	/	/
COC(=O)c1sccc1NC(=O)Nc1ccc(C)cc1	13*	1.4*	5.9*	2	8.5*	4.6*	2
COc1ccc(-n2c(=S)[nH]c3c(oc4ccccc43)c2=O)cc1	0	-1	0	0	0	/	/
O=c1c([N+](=O)[O-])c(Cl)c2ccccc2n1Cc1ccccc1	-2	-1	-2	/	/	/	/
Cc1ccc(NC(=S)NC2CCN(Cc3ccccc3)CC2)cc1C	0	-1	-1	0	0	/	/
C=CCn1c(SCC(=O)Nc2ccc(Br)cc2)nc(O)cc1=O	-2	-1	-1	0	-2	/	/
Cc1ccnc(NC(=O)c2cccc(S(=O)(=O)N3CCN(c4ccccc4)CC3)c2)c1	10	0	5	-1	13*	4.0*	3
Cc1ccccc1NC(=O)OC1CCC12CCC(c1ccccc1)CC2 (configuration not stated)	2	-1	-2	/	-1	/	/
CC(NC(=O)Nc1ccc(Cl)cc1)c1ccc2c(c1)OCO2 (configuration not stated)	-6	-2	-4	-1	0	/	/
CCOc1ccc(CCN2C(=S)N([C@@H](CC(C)C)CN3CCCC3CN3C(=S)NC[C@@H]3CC(C)C)C[C@@H]2Cc2ccccc2)cc1 (some centres not stated)	-2	-1	-1	1	4.8*	-2	-2
CCOc1cccc(C2C(C(=O)c3ccc(C)o3)=C(O)C(=O)N2c2nnc(C)s2)c1 (configuration not stated)	2	-1	1	0	6.5*	6.0*	3.8*
CCc1nnc(NC(=O)C2COc3ccccc3O2)s1 (configuration not stated)	8	0	2	2	4.5*	6.3*	4.0*
Clc1ccc(CN2CCN(c3ncc(Cc4ccccc4)cn3)CC2)c(Cl)c1	-2	-2	-3	/	-3	/	/
Cc1ccc(OCC(=O)Nc2ccc(Cl)cc2)c([N+](=O)[O-])n1	11*	0	1	3	6.2*	10*	7.5*

High-throughput results (PubChem BioAssay)
